Among all 5,500 compounds or so, about 2,000 (36%) were called active. Roughly 18% stayed inconclusive and do not appear here. No stated cut-off is given here; in the data, active means normalized growth mostly below about 0.91 (no sharp cut-off); inconclusive means no clear call, values can overlap the other calls; inactive means mostly above about 0.92. The list shows a part of the results.
Assay: chemical genetic growth profiling, strain panel (AID 1159580);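 further: tested at 20 µM; growth read once vehicle control cultures reached saturation at 30 °C; 1 = growth at the plate median or of vehicle wells; lower values mean less growth of the strain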
Details: S. cerevisiae deletion strains, growth OD
[1] = locus YBL105C, strain PKC1, active compounds read low
[2] = locus YBR135W, strain CKS1, active compounds read low
[3] = locus YBR136W, strain MEC1, active compounds read low
[4] = locus YBR160W, strain CDC28, active compounds read low
[5] = locus YDL017W, strain CDC7, active compounds read low
[6] = locus YDL028C, strain MPS1, active compounds read low
[7] = locus YDL108W, strain KIN28, active compounds read low
[8] = locus YDL214C, strain PRR2, active compounds read low
[9] = locus YDR052C, strain DBF4, active compounds read low
[10] = locus YDR226W, strain ADK1, active compounds read low
[11] = locus YDR477W, strain SNF1, active compounds read low
[12] = locus YER123W, strain YCK3, active compounds read low
[13] = locus YER133W, strain GLC7, active compounds read low
[14] = locus YFR003C, strain YPI1, active compounds read low
[15] = locus YFR019W, strain FAB1, active compounds read low
[16] = locus YFR028C, strain CDC14, active compounds read low
[17] = locus YGR040W, strain KSS1, active compounds read low
[18] = locus YGR052W, strain FMP48, active compounds read low
[19] = locus YGR092W, strain DBF2, active compounds read low
[20] = locus YHR030C, strain SLT2, active compounds read low
[21] = locus YHR079C, strain IRE1, active compounds read low
[22] = locus YHR082C, strain KSP1, active compounds read low
[23] = locus YHR205W, strain SCH9, active compounds read low
[24] = locus YIL147C, strain SLN1, active compounds read low
[25] = locus YJL095W, strain BCK1, active compounds read low
[26] = locus YJL128C, strain PBS2, active compounds read low
[27] = locus YJL157C, strain FAR1, active compounds read low
[28] = locus YJR016C, strain ILV3, active compounds read low
[29] = locus YJR066W, strain TOR1 (second series), active compounds read low
[30] = locus YJR066W, strain TOR1, active compounds read low
[31] = locus YKL048C, strain ELM1, active compounds read low
[32] = locus YKL067W, strain YNK1, active compounds read low
[33] = locus YKL101W, strain HSL1, active compounds read low
[34] = locus YKL203C, strain TOR2, active compounds read low
[35] = locus YLR113W, strain HOG1, active compounds read low
[36] = locus YLR133W, strain CKI1, active compounds read low
[37] = locus YLR403W, strain SFP1, active compounds read low
[38] = locus YML070W, strain DAK1, active compounds read low
[39] = locus YMR205C, strain PFK2 (second series), active compounds read low
[40] = locus YNL006W, strain LST8, active compounds read low
[41] = locus YNL020C, strain ARK1, active compounds read low
[42] = locus YNL183C, strain NPR1, active compounds read low
[43] = locus YNL307C, strain MCK1 (second series), active compounds read low
[44] = locus YOL136C, strain PFK27, active compounds read low
[45] = locus YOR061W, strain CKA2, active compounds read low
[46] = locus YOR119C, strain RIO1, active compounds read low
[47] = locus YOR231W, strain MKK1, active compounds read low
[48] = locus YPL031C, strain PHO85, active compounds read low
[49] = locus YPL153C, strain RAD53, active compounds read low
[50] = locus YPL209C, strain IPL1, active compounds read low
[51] = locus YPL256C, strain CLN2, active compounds read low
[52] = locus YPR106W, strain ISR1, active compounds read low
[53] = locus YPR111W, strain DBF20, active compounds read low

Measured: normalized growth

CC(C)c1ccc(COC(=O)Nc2ccc(CSc3ccc(Cl)cc3)o2)cc1
inactive: locus YAR019C, strain CDC15, active compounds read low 0.99 | [1] 0.992 | [2] 0.983 | [3] 0.983 | [4] 0.989 | [5] 0.982 | [6] 0.985 | locus YDL101C, strain DUN1, active compounds read low 0.992 | [7] 0.985 | locus YDL132W, strain cdc53, active compounds read low 0.982 | [8] 0.934 | [9] 0.993 | locus YDR054C, strain cdc34, active compounds read low 0.972 | [10] 0.981 | [11] 0.929 | [12] 0.91 | [13] 0.925 | locus YFL009W, strain cdc4, active compounds read low 0.979 | locus YFL029C, strain CAK1, active compounds read low 0.983 | [14] 0.983 | [15] 0.935 | [16] 0.988 | [17] 0.923 | [18] 0.952 | [19] 0.921 | [20] 0.871 | [21] 0.886 | [22] 0.963 | [23] 0.82 | [24] 0.983 | [25] 0.855 | [26] 0.954 | [27] 0.907 | [28] 0.98 | [29] 0.9 | [30] 1.01 | [31] 0.953 | [32] 0.938 | [33] 0.953 | locus YKL193C, strain SDS22, active compounds read low 0.98 | [34] 0.976 | [35] 0.879 | [36] 0.928 | [37] 0.893 | [38] 0.912 | locus YMR001C, strain CDC5, active compounds read low 0.983 | [39] 0.928 | locus YMR277W, strain FCP1, active compounds read low 0.982 | [40] 0.988 | [41] 0.919 | locus YNL161W, strain CBK1, active compounds read low 0.98 | [42] 0.995 | locus YNL207W, strain RIO2, active compounds read low 0.982 | locus YNL222W, strain SSU72, active compounds read low 0.987 | [43] 0.933 | locus YOL078W, strain AVO1, active compounds read low 0.981 | [44] 0.92 | [45] 0.909 | [46] 0.983 | [47] 0.963 | locus YOR329C, strain SCD5, active compounds read low 0.986 | [48] 0.902 | [49] 0.912 | [50] 0.988 | [51] 0.923 | locus YPR025C, strain CCL1, active compounds read low 0.989 | [52] 0.983 | [53] 0.983 | strain NNK1, active compounds read low 0.987 | strain TSCII, active compounds read low 0.986

N/C(CCSc1ccc(Cl)cc1)=N/OC(=O)Nc1ccc(Cl)cc1
active: [8] 0.336 | [11] 0.273 | [12] 0.0987 | [13] 0.286 | [15] 0.108 | [17] 0.247 | [18] 0.118 | [19] 0.275 | [20] 0.104 | [21] 0.118 | [22] 0.114 | [23] 0.253 | [25] 0.111 | [27] 0.371 | [29] 0.0983 | [30] 0.114 | [31] 0.346 | [32] 0.377 | [33] 0.259 | [34] 0.14 | [35] 0.126 | [36] 0.377 | [37] 0.311 | [38] 0.103 | [39] 0.345 | [40] 0.697 | [41] 0.375 | [42] 0.122 | [43] 0.315 | [44] 0.125 | [45] 0.326 | [46] 0.133 | [47] 0.103 | [48] 0.142 | [49] 0.0978 | locus YPL204W, strain HRR25, active compounds read low 0.105 | [51] 0.118
inactive: [1] 0.986 | [2] 0.984 | [3] 0.978 | [4] 0.978 | [5] 0.982 | [6] 0.986 | [7] 0.983 | [9] 0.982 | [10] 0.983 | [14] 0.981 | [16] 0.986 | [24] 0.986 | [26] 0.944 | [28] 0.981 | [50] 0.983 | [52] 0.976 | [53] 0.978
